Test results taken from PubChem BioAssay (NCI).
Compounds without any hit were thinned out: in the full panel of roughly 83,000, 20% have a hit.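 Interpretation: 100, growth as untreated; towards 0, rising growth inhibition; 0, no net growth; 0 to -100, cell death. Compounds scoring below 10 were considered active.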 Activity calls are given as the source filed them.

Columns and labels:
Assay in all cases: NCI-60 one-dose screen, 48 h (100 = growth as untreated, 0 = no growth, -100 = all killed)
Details in all cases: 10 µM unless noted
T-47D breast = system: T-47D breast
BT-549 breast = system: BT-549 breast
MDA-MB-435 melanoma = system: MDA-MB-435 melanoma
SW-620 colon = system: SW-620 colon
MCF7 breast = system: MCF7 breast
HCT-116 colon = system: HCT-116 colon
HCC-2998 colon = system: HCC-2998 colon
KM12 colon = system: KM12 colon

Measured: growth

O=c1c2ccccc2n(C[C@H]2CO2)c2ccccc12
inactive: T-47D breast 12.6%
active: BT-549 breast -4.38% | MDA-MB-435 melanoma -61.5% | SW-620 colon 0.352% | MCF7 breast -4.75% | HCT-116 colon 2.21% | HCC-2998 colon -70% | KM12 colon -16.4%

O=C(C[C@]1(O)C(=O)Nc2ccc(Br)cc21)c1ccco1
inactive: T-47D breast 104% | BT-549 breast 109% | MDA-MB-435 melanoma 112% | SW-620 colon 95.5% | MCF7 breast 94.2% | HCT-116 colon 105% | HCC-2998 colon 115% | KM12 colon 101%

COC1C(O)CC(OC2CC(OC3CC(O[C@@H]4C(=O)c5c(cc6cc(OC7CC(OC8CC(O)C(O)C(C)O8)C(O)C(C)O7)c(C)c(O)c6c5O)CC4[C@H](OC)C(=O)C(C)=O)OC(C)C3O)OC(C)C2O)OC1C (stereo not given in full)
active: T-47D breast -4.93% | BT-549 breast -18.8% | MDA-MB-435 melanoma -74.8% | SW-620 colon 8.3% | MCF7 breast 3.16% | HCT-116 colon 4.47% | HCC-2998 colon -14.3%
inactive: KM12 colon 13%

CCOC(=O)c1c(NC(=O)c2ccccc2)sc2c3c(ccc12)OCN(C)C3
inactive: BT-549 breast 62.2%
active: T-47D breast -10.1% | MDA-MB-435 melanoma -88.5% | SW-620 colon -42.3% | MCF7 breast -50.6% | HCT-116 colon -20.9% | HCC-2998 colon -85% | KM12 colon 8.58%

Cc1nc2ccccc2c(/C=C/c2ccc(F)cc2)c1C(=O)/C=C/c1ccccc1
inactive: T-47D breast 10.9% | BT-549 breast 30.7% | MCF7 breast 11.4% | HCC-2998 colon 22% | KM12 colon 11.9%
active: MDA-MB-435 melanoma -9.7% | SW-620 colon -1.98% | HCT-116 colon -69.9%

CC(C)(C)CC(C)(C)Nc1c(-c2c(O)c3ccccc3oc2=O)nc2sc3ccccc3n12
inactive: T-47D breast 15.9% | BT-549 breast 51.9% | MDA-MB-435 melanoma 47.9% | SW-620 colon 21.3% | MCF7 breast 28.9% | HCT-116 colon 29.6% | HCC-2998 colon 52.6% | KM12 colon 45.1%

COc1cc(N2C(=O)[C@H](Cl)C2c2ccc(SC)cc2)cc(OC)c1OC (stereo not given in full)
active: BT-549 breast -9.33% | MDA-MB-435 melanoma -26.3% | HCT-116 colon -17.2% | HCC-2998 colon 7.52%
inactive: T-47D breast 49.1% | SW-620 colon 24.3% | MCF7 breast 12.4% | KM12 colon 14.4%

Cc1ccc(S(=O)(=O)N2CCCN(c3nc(-c4ccccc4)nc4nc(-c5ccccc5)oc34)CC2)cc1
inactive: T-47D breast 90.8% | BT-549 breast 117% | MDA-MB-435 melanoma 104% | SW-620 colon 111% | MCF7 breast 93.4% | HCT-116 colon 104% | HCC-2998 colon 107% | KM12 colon 109%

CCOC(=O)CNC1=C(Cl)C(=O)N(Cc2ccc(Cl)cc2)C1=O
inactive: T-47D breast 93.3% | BT-549 breast 109% | MDA-MB-435 melanoma 105% | SW-620 colon 99.8% | MCF7 breast 99.7% | HCT-116 colon 102% | HCC-2998 colon 103% | KM12 colon 110%

O=c1oc2c(cc1-c1ccccc1)c[n+]([O-])c1ccccc21
inactive: T-47D breast 91% | BT-549 breast 95.5% | MDA-MB-435 melanoma 101% | SW-620 colon 103% | MCF7 breast 91.1% | HCT-116 colon 98.8% | HCC-2998 colon 107% | KM12 colon 104%

C=C[C@@]1(C)CC(=O)[C@@H](C(C)(C)c2cn(C)c3ccc(Br)cc23)C[C@@H]1O[Si](C)(C)C(C)(C)C
inactive: T-47D breast 89.6% | BT-549 breast 111% | MDA-MB-435 melanoma 101% | SW-620 colon 97.3% | MCF7 breast 80.1% | HCT-116 colon 89.7% | HCC-2998 colon 109% | KM12 colon 100%

Cc1nn(C)c2ncnc(N/N=C/c3cccc(O)c3O)c12
inactive: T-47D breast 19% | BT-549 breast 30.8% | MDA-MB-435 melanoma 24.4% | SW-620 colon 26.7% | MCF7 breast 15% | HCT-116 colon 18% | HCC-2998 colon 38.2% | KM12 colon 21.5%

O=S(=O)(N=C1C(Cl)=C(Cl)C(=NS(=O)(=O)c2ccccc2)C(Cl)=C1Cl)c1ccccc1
inactive: T-47D breast 88.9% | BT-549 breast 86.6% | MDA-MB-435 melanoma 101% | SW-620 colon 39.7% | MCF7 breast 53.8% | HCT-116 colon 25.4% | HCC-2998 colon 122% | KM12 colon 96.2%

Cc1ccc2nc(-c3ccc(C(=O)N/N=C/c4ccc([N+](=O)[O-])cc4)cc3)[nH]c2c1
inactive: T-47D breast 91.1% | BT-549 breast 106% | MDA-MB-435 melanoma 102% | SW-620 colon 106% | MCF7 breast 88.3% | HCT-116 colon 103% | HCC-2998 colon 105% | KM12 colon 97.6%

C=C(C)[C@@H]1CC[C@]2(COC3CCCCO3)CC[C@]3(C)[C@H](CC[C@@H]4[C@@]5(C)C=C(C=O)C(=O)C(C)(C)[C@@H]5CC[C@]43C)[C@@H]12 (stereo not given in full)
active: T-47D breast -48.9% | BT-549 breast -58.5% | MDA-MB-435 melanoma -56.4% | SW-620 colon -37.8% | MCF7 breast -58.4% | HCT-116 colon -92.4% | HCC-2998 colon -59% | KM12 colon -10.2%

N=C(N)c1ccc(-c2ccc(-c3cc(Cl)cc(Cl)c3)s2)s1
active: T-47D breast -50% | MDA-MB-435 melanoma -69.7% | SW-620 colon -39.8% | MCF7 breast -64.2% | HCT-116 colon -52.5% | HCC-2998 colon -59.9% | KM12 colon -58.6%
inactive: BT-549 breast 87.8%

COc1cc(C=Nc2oc(-c3ccccc3)c(-c3ccccc3)c2C#N)cc(CN2CCCC2)c1O
inactive: T-47D breast 85.7% | BT-549 breast 109% | MDA-MB-435 melanoma 104% | SW-620 colon 95.9% | MCF7 breast 96.4% | HCT-116 colon 95.4% | HCC-2998 colon 111% | KM12 colon 102%

CN(C)CCCn1c2c(c3cnccc3c1=O)C(=O)c1ccccc1-2
active: T-47D breast -5.32% | BT-549 breast 6.92% | MDA-MB-435 melanoma 3.83% | SW-620 colon -6.01% | MCF7 breast -3.97% | HCT-116 colon -12.6% | HCC-2998 colon 3.98% | KM12 colon 3.16%

COc1ccc(C(c2cc(OC)c(OC)c(OC)c2)N2CCCCC2)cc1 (stereo not given)
inactive: T-47D breast 33.6% | BT-549 breast 49.7% | SW-620 colon 14.5% | MCF7 breast 23.6% | HCT-116 colon 29.1% | HCC-2998 colon 79.6% | KM12 colon 30.2%
active: MDA-MB-435 melanoma -21.8%

C/C(=N\Nc1ccccc1)c1ccc(NC2=CC(=O)c3ccccc3C2=O)cc1
active: MDA-MB-435 melanoma -80.3%
inactive: T-47D breast 38.8% | BT-549 breast 76.3% | SW-620 colon 48.4% | MCF7 breast 30.4% | HCT-116 colon 51% | HCC-2998 colon 77.9% | KM12 colon 43.7%

Cc1ccc(C)c2c1sc1nc(N3CCOCC3)c(C#N)c(=O)n12
inactive: T-47D breast 73.4% | BT-549 breast 90.9% | MDA-MB-435 melanoma 118% | SW-620 colon 105% | MCF7 breast 51.5% | HCT-116 colon 88.6% | HCC-2998 colon 109% | KM12 colon 63.1%

COCC(=O)Oc1cc(-c2ccc(C)cc2C)c(OC(=O)COC)c(-c2ccc(C)cc2C)c1
inactive: T-47D breast 43.7% | BT-549 breast 56.6% | MDA-MB-435 melanoma 59.6% | SW-620 colon 43.2% | MCF7 breast 41% | HCT-116 colon 17.7% | HCC-2998 colon 88% | KM12 colon 44.8%

NS(=O)(=O)c1ccc(C(=O)N=Nc2c(O)[nH]c3ccc(Cl)cc23)cc1
inactive: T-47D breast 97.2% | BT-549 breast 98.8% | MDA-MB-435 melanoma 105% | SW-620 colon 100% | MCF7 breast 89.2% | HCT-116 colon 99.4% | HCC-2998 colon 114% | KM12 colon 102%

COC(=O)[C@]1(C)CCC[C@]2(C)[C@H]3C[C@@H]4[C@H]5[C@@H]6CC/C(=N\OCC/C(N)=N/O)[C@H]5[C@@]3(CC[C@H]21)CC4(C(C)C)O6
inactive: T-47D breast 50% | BT-549 breast 74.9% | MDA-MB-435 melanoma 82.9% | SW-620 colon 64.3% | MCF7 breast 55.9% | HCT-116 colon 52.6% | HCC-2998 colon 90.4% | KM12 colon 76%

COc1ccc2[nH]cc(-c3nonc3-c3c[nH]c4ccc(Br)cc34)c2c1
active: T-47D breast 3.83%
inactive: BT-549 breast 74.9% | MDA-MB-435 melanoma 65.8% | SW-620 colon 59.5% | MCF7 breast 31.2% | HCT-116 colon 36.7% | HCC-2998 colon 22.2% | KM12 colon 15.5%

OC1(c2ccccc2)c2ccccc2N(c2ccccc2)c2ccc(Cl)cc21 (stereo not given)
active: T-47D breast -85.1% | BT-549 breast -78.7% | MDA-MB-435 melanoma -81.5% | SW-620 colon -85.7% | MCF7 breast -88% | HCT-116 colon -85.9% | HCC-2998 colon -90.1% | KM12 colon -87.6%

C=C1C(=O)O[C@H]2[C@H]1CC/C(COC(=O)C(=O)c1c[nH]c3ccc(Cl)cc13)=C\CC[C@@]1(C)O[C@@H]21
active: T-47D breast -44.9% | BT-549 breast -87.2% | MDA-MB-435 melanoma -96.4% | SW-620 colon -75.5% | MCF7 breast -32.5% | HCT-116 colon -99.6% | HCC-2998 colon -75.9% | KM12 colon -72.8%

COc1ccc(/C=N/Nc2c3ccccc3nc3ccccc23)cc1
inactive: T-47D breast 87.5% | BT-549 breast 92.2% | MDA-MB-435 melanoma 97% | SW-620 colon 97.7% | MCF7 breast 81.9% | HCT-116 colon 97.4% | HCC-2998 colon 105% | KM12 colon 91.4%

CC1(C)CC[C@]23CC[C@]4(C)[C@H](CC[C@@H]5[C@@]6(C)C/C(=C/O)C(=O)C(C)(C)[C@@H]6CC[C@]54C)[C@H]2[C@H]1OC3
inactive: T-47D breast 114% | BT-549 breast 111% | MDA-MB-435 melanoma 97.7% | SW-620 colon 103% | MCF7 breast 85.7% | HCT-116 colon 105% | HCC-2998 colon 110% | KM12 colon 114%

O=C1CCCC1[n+]1ccccc1 (stereo not given)
inactive: T-47D breast 43.5% | BT-549 breast 84.3% | MDA-MB-435 melanoma 106% | SW-620 colon 117% | MCF7 breast 93% | HCT-116 colon 79.6% | HCC-2998 colon 107% | KM12 colon 97.6%
